Results taken from PubChem BioAssay (NCATS).
“And” between values parts separate entries of the source, which are not always exact repeats. Equal entries are not always repeated. Inconclusive results are not listed. Where a call stands in place of a potency, no number is given. The source made the active and inactive calls. The call rests on the fitted dose curve; in most records, active means well fitted curve in the direction sought with a large enough effect; inconclusive means small, poorly fitted or top-dose-only effect, or another doubt; inactive means no such curve, though single readings can be large; an effect the other way counts as inactive or inconclusive.

Assay: qHTS of pediatric cancer cell lines to identify multiple opportunities for drug repurposing: Primary screen for Rh41 cells (AID 1347108); further: nearly all actives have a fitted effect of over 70% in size
Conditions: Rh41 rhabdomyosarcoma viability, CellTiter-Glo luminescence, 48 h; series mostly up to 46 µM
How it was run: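 500-1,000 cells/well; 5 h pre-incubation 37 °C/5% CO2; compound pinned; 48 h; CellTiter-Glo, 15 min RT; luminescence. MIPE 11-pt from 0.78 nM, NPC 8-pt from 0.59 nM final. Bortezomib 2.3 µM final as positive control.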
Potency means the concentration at half of the fitted maximal effect.

SMILES | Potency
COc1cccc([C@@H](C)NCCCc2ccccc2Cl)c1 | inactive
COc1ccc(-c2coc3cc(O)cc(O)c3c2=O)cc1 | inactive
CN(C)C1CCN(C(=O)c2ccc(NC(=O)Nc3nc(N4CCOCC4)nc(N4CCOCC4)n3)cc2)CC1 | 0.0935 µM (active)
CC(C)(C)COc1ccc(-n2cc(C(=O)O)cn2)cc1C#N | inactive
CC1(C)CCC2=C(O1)c1ccccc1C(=O)C2=O | 18.7 µM (active)
N#Cc1ccc(NC(=O)Nc2ccccc2Br)c2n[nH]nc12 | inactive
CC/C(=C(\c1ccccc1)c1ccc(OCCN(C)C)cc1)c1ccccc1 | inactive
COC(=O)[C@@H]1[C@H]2C[C@H]3c4[nH]c5ccccc5c4CCN3C[C@@H]2CC[C@@H]1O | inactive
CC1(C)CCC[C@@]2(C)[C@@H]1CC[C@@]1(C)OC(=O)C[C@H]21 | inactive
O=C(NCc1ccncc1)C12C[C@H]3C[C@@H](C1)CC(c1ccc(Cl)cc1)(C3)C2 | 23.5 µM (active)
COc1ccc2cc(-c3nc(-c4ccc(S(C)=O)cc4)[nH]c3-c3ccncc3)ccc2c1 (stereo unspecified) | inactive
CO[C@@H](C(=O)N1Cc2[nH]nc(NC(=O)c3ccc(N4CCN(C)CC4)cc3)c2C1)c1ccccc1 | 0.469 µM (active)
CC1=C(/C=C/C(C)=C/C=C/C(C)=C/C(=O)Nc2ccc(O)cc2)C(C)(C)CCC1 | 9.44 µM (active)
COc1ncc(-c2ccc3nccc(-c4ccnnc4)c3c2)cc1NS(=O)(=O)c1ccc(F)cc1F | 0.0118 µM (active)
Cc1c[nH]c(C=C2C(=O)Nc3ccccc32)c1CCC(=O)O | inactive
CCS(=O)(=O)N1CC(CC#N)(n2cc(-c3ncnc4[nH]ccc34)cn2)C1 | 18.7 µM (active)
Nc1nc(F)nc2c1ncn2[C@@H]1O[C@H](COP(=O)(O)O)[C@@H](O)[C@H]1O | inactive
N#CC1(c2ccc(NC(=O)c3cccnc3NCc3ccncc3)cc2)CCCC1 | inactive
CC=CC(=O)N(CC)c1ccccc1C | inactive
O=C(CCCCCCC(=O)Nc1ccccc1)NO | 3.35 µM (active) and 5.9 µM (active)

Assay: qHTS of pediatric cancer cell lines to identify multiple opportunities for drug repurposing: Confirmatory screen for NB1643 cells (AID 1347109); further: nearly all actives have a fitted effect of over 45% in size
Conditions: NB1643 neuroblastoma cell viability; series mostly up to 45.9 µM
How it was run: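 Cells (500-1,000/well) in growth media were settled 5 h at 37 degrees C, then given compounds for 48 h. Viability was read as CellTiter-Glo luminescence. Primary runs used MIPE at 11 points (0.78 nM-46 µM) and NPC at 8 points (0.59 nM-46 µM); follow-ups used 11 points.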

SMILES | Potency
CN(C)C1CCN(C(=O)c2ccc(NC(=O)Nc3nc(N4CCOCC4)nc(N4CCOCC4)n3)cc2)CC1 | 0.928 µM (active)
CC1(C)CCC2=C(O1)c1ccccc1C(=O)C2=O | 23.3 µM (active)
CC(=NNC(=S)N1CCC1)c1ccccn1 | inactive
CO[C@H]1C[C@@H]2CC[C@@H](C)[C@@](O)(O2)C(=O)C(=O)N2CCCC[C@@H]2C(=O)O[C@H]([C@H](C)C[C@@H]2CC[C@H](OP(C)(C)=O)[C@H](OC)C2)CC(=O)[C@H](C)C=C(C)[C@@H](O)[C@@H](OC)C(=O)[C@H](C)C[C@H](C)C=CC=CC=C1C | inactive
CC1(C)CCC[C@@]2(C)[C@@H]1CC[C@@]1(C)OC(=O)C[C@H]21 | inactive
COc1ncc(-c2ccc3nccc(-c4ccnnc4)c3c2)cc1NS(=O)(=O)c1ccc(F)cc1F | 0.465 µM (active)
